D3 ag – activates the human D3 dopamine receptor; D3R DiscoveRx beta-arrestin cells, luminescence, 90 min; max activation, %; hit rate 0.58% among 410,000; in the data active = max activation above about 30%; note: 0% is about no effect
Target sequence (P35462 whole entry, looked up): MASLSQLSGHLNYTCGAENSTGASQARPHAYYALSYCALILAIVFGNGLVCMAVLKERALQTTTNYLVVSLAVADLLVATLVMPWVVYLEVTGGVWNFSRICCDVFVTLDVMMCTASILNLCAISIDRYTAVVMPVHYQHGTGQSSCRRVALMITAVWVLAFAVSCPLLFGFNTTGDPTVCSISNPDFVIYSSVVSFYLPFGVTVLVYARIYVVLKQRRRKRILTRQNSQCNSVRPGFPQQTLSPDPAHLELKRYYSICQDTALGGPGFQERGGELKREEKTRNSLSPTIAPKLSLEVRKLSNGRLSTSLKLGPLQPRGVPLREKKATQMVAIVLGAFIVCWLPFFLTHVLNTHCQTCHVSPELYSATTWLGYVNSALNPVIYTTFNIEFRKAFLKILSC
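Agonist mode: compounds and dopamine controls were applied to plated cells for 90 min at 37 degrees C after an overnight attachment at 1500 cells/well. Luminescent read-out followed 30 - 60 minutes at room temperature with DiscoveRx detection reagent.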
D1 PAM – human D1 dopamine receptor positive modulation; AID 504651; HEK293 TREx D1 cells, calcium flux, dopamine EC20 potentiation; potentiation, % at 10 µM; hit rate 0.036% among 360,000; in the data active = potentiation above about 30%; note: 0% is about no effect
D3 antag – D3 dopamine receptor (human) antagonism; P35462; D3R cells, DiscoveRx beta-arrestin luminescence, antagonist mode; hits give low values; max response, negative = inhibition, %; hit rate 2.5% among 360,000; in the data active = max response below about -50%; inconclusive = no clear call, values can overlap the other calls; note: % is set by controls: 0 for no effect and ±100 for the full control effect
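Cells plated overnight at 1500 cells/well, then exposed to library compounds with dopamine controls for 90 minutes at 37 degrees C. DiscoveRx reagent added for 30–60 minutes at room temperature; luminescence read, quantitative HTS format.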
D1 agonist – activates the human D1 dopamine receptor; P21728; HEK293 T-REx D1 cells, calcium flux, agonist mode; activation, % at 2 µM; hit rate 1% among 360,000; AID 504660; in the data active = activation above about 30%; note: 0% is about no effect
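Inducible HEK293 T-REx D1 cells, force-coupled to calcium signalling, were plated at 4000 cells/well with tetracycline and held overnight at 30 C. After no-wash calcium dye loading, compound-evoked calcium rise over 180 s flagged agonists.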
D1 antag – blocks dopamine activation of the human D1 receptor | P21728 | HEK293 TREx D1 cells, calcium flux, dopamine EC80; hits give low values | activity change, negative = inhibition, % at 10 µM | hit rate 3.2% among 360,000 | AID 504652; in the data active = activity change below about -30%; note: % is set by controls: 0 for no effect and ±100 for the full control effect
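Cells carrying a force-coupled, tetracycline-inducible human D1 receptor report calcium flux. Each well gets a 10 s baseline, compound with 180 s monitoring, then an EC80 dopamine stimulus with a second 180 s kinetic read.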
The depositor's hits bear a star; ! = not active in a repeat. An excerpt weighted towards active compounds, which were near 6.1% of everything screened.

NS(=O)(=O)c1ccc(CCNCc2ccccc2OCc2ccc(Cl)cc2)cc1 was read as D3 ag -21.6, D1 PAM -7.8, D3 antag 0.0, D1 agonist 53.2* and D1 antag -47.7*.
`COC(=O)c1ccc(OCC2c3cc(OC)c(OC)cc3CCN2C(=O)Cc2ccc(OC)c(OC)c2)cc1` (stereo unspecified) gave D3 ag 4.2, D1 PAM 0.1, D1 agonist -2.5 and D1 antag -14.6.
O=C(NCCN1CCOCC1)c1ccc(Cl)c(S(=O)(=O)N2CCCCC2)c1 was read as D3 ag -21.3, D1 PAM 6.5, D3 antag -23.5, D1 agonist 2.7 and D1 antag -35.6*.
`N#Cc1cccc(NC(=O)CCNS(=O)(=O)c2ccc3c(c2)CCN3C(=O)C2CC2)c1` gave D3 ag -10.5, D1 PAM 1.9, D1 agonist 0.5 and D1 antag 16.9.
For CCOc1ccc(C(=O)NCCN2CCCC2)cc1 the results were D3 ag -9.5, D1 PAM -1.4, D3 antag -58.4*, D1 agonist 2.3 and D1 antag 11.3.
COc1cc2c(cc1OC)C(c1ccc(Cl)cc1)N(c1ccc(C)c(F)c1)C(=O)C2 (stereo unspecified) was read as D3 ag -12.9, D1 PAM 0.1, D1 agonist 5.6 and D1 antag 1.4.
Screening Cc1ccc(/C=N\NC(=O)c2csnn2)cc1 returned D3 ag -9.9, D1 PAM -0.2, D3 antag -53.1*, D1 agonist -1.1 and D1 antag -5.7.
`O=C(CSc1nnc(CNC(=O)c2ccc(F)cc2)o1)c1ccccc1` gave D3 ag 1.3, D1 PAM -9.7, D3 antag 12.0, D1 agonist 4.3 and D1 antag -31.0*.
CSc1ccccc1NC(=O)c1cccs1 was read as D3 ag 3.8, D1 PAM -8.2, D3 antag 24.4, D1 agonist 1.5 and D1 antag -64.7*.
For Cc1noc(C)c1C(=O)OCC(=O)c1ccc[nH]1 the results were D3 ag 4.0, D1 PAM -3.7, D3 antag 5.0, D1 agonist 2.2 and D1 antag 1.8.
Screening CN1CCN(C(=O)NC2CCCCC2)CC1 returned D3 ag -1.1, D1 PAM -7.3, D3 antag -53.8*, D1 agonist 2.0 and D1 antag -15.9.
`COc1ccc(CCNC(=O)Cn2cc(S(=O)(=O)Cc3ccccc3Cl)c3ccccc32)cc1OC` gave D3 ag 7.4, D1 PAM -0.7, D1 agonist -0.1 and D1 antag -10.2.
For CC1(C)CC(=O)C2=C(C1)N=C1SCCC(=O)N1C2c1ccccc1 (stereo unspecified) the results were D3 ag -2.2, D1 PAM 5.7, D3 antag -53.2*, D1 agonist 1.0 and D1 antag 8.5.
C=CC[C@H]1CC(C)=C[C@H](CC=C)N1C(=O)c1cc(COc2ccccc2SC)on1 was read as D3 ag 9.9, D1 PAM 2.6, D3 antag 18.8, D1 agonist 39.7* and D1 antag -13.4.
For CC1(C(=O)NS(=O)(=O)c2cccc(F)c2)CCN1C(=O)CC1CCCCC1 (stereo unspecified) the results were D3 ag 30.1* and D3 antag 13.9.
COc1ccc(S(=O)(=O)NC2CCCCC2)cc1C(=O)N1CCCCC1 was read as D3 ag 2.4, D1 PAM -3.5, D3 antag -65.9*, D1 agonist 2.4 and D1 antag 9.4.
CNC(=O)C(=O)NCCC1CCCCN1S(=O)(=O)c1cccs1 (stereo unspecified) was read as D3 ag -7.7, D1 PAM 0.6, D3 antag -24.3, D1 agonist 1.6 and D1 antag -4.9.
Cc1cccc(C(=O)N2CCC(N3CCN(Cc4ccc(F)cc4)C(=O)C3=O)CC2)c1 was read as D3 ag -3.4, D1 PAM -5.0, D1 agonist 1.4 and D1 antag 8.7.
Screening O=S(=O)(NCCC1=CCCCC1)c1cccc(S(=O)(=O)N2CCOCC2)c1 returned D3 ag 1.2, D1 PAM -2.5, D3 antag -71.8*, D1 agonist 4.5 and D1 antag 0.2.
For CCc1ccc(NC(=O)Cn2c(-c3cncs3)nc3ccccc32)cc1 the results were D3 ag 3.2, D1 PAM 0.8, D1 agonist -0.5 and D1 antag 1.4.
Cc1ccc(S(=O)(=O)c2c(O)cc(C)c(NS(=O)(=O)c3ccc(Cl)cc3)c2C)cc1 was read as D3 ag -7.7, D1 PAM 0.2, D1 agonist 0.2 and D1 antag -3.1.
COc1ccccc1Nc1nc(C)c(C(=O)Nc2ccccc2)s1 was read as D3 ag -7.4, D1 PAM -8.5, D3 antag -0.6, D1 agonist 2.6 and D1 antag -38.4*.
O=C(CNC1CCCC1)Nc1ccc(S(=O)(=O)N2CCCCC2)cc1 was read as D3 ag -11.8, D1 PAM -8.5, D3 antag -0.3, D1 agonist 0.7 and D1 antag 1.6.
CCN(CC)CCn1c(NCc2cc(OC)ccc2OC)nc2ccccc21 was read as D3 ag -2.3, D1 PAM -9.6, D3 antag -87.8*, D1 agonist 9.0 and D1 antag -17.3.
COc1ccc(S(=O)(=O)c2c(Nc3c(C)cccc3C)sc(C(=O)c3ccc(F)cc3)c2N)cc1 was read as D3 ag -18.9, D1 PAM -2.0, D1 agonist 52.2* and D1 antag 9.3.
Screening COc1ccc(CCNC(=O)CN(c2ccc(C)cc2)S(=O)(=O)c2ccc(OC)cc2)cc1 returned D3 ag 6.7, D1 PAM -1.4, D1 agonist 11.8 and D1 antag 20.2.
Cc1cc2c(s1)c1cnn(Cc3cccc(Cl)c3)c(=O)c1n2C was read as D1 PAM 0.2, D1 agonist 2.4 and D1 antag -4.5.
O=C(/C=C/c1ccc(Cl)cc1)c1ccc([N+](=O)[O-])o1 was read as D3 ag -38.3, D1 PAM -0.5, D3 antag -101.0*, D1 agonist 0.1 and D1 antag -10.2.
Screening COC(=O)c1ccc(C(=O)OC)c(NC(=O)COC(=O)c2ccc(OC)c(OC)c2OC)c1 returned D3 ag 1.5, D1 PAM -5.5, D3 antag 15.6, D1 agonist -0.2 and D1 antag -86.3*.
Screening Cc1nc(Nc2ccc(S(N)(=O)=O)cc2)sc1C(=O)Nc1ccccc1 returned D3 ag -3.6, D1 PAM -12.7, D3 antag -6.3, D1 agonist 0.5 and D1 antag -54.8*.

Compound activity from PubChem.
